Source: PubChem BioAssay AID1159580 (chemical genetic matrix, 2015)
The whole screen tested about 5,500 compounds, of which about 2,000 (36%) were called active. About 18% were inconclusive and are not listed. Cut-off read from the data, not from the text of the source: active = normalized growth mostly below about 0.91 (no sharp cut-off); inconclusive = no clear call, values can overlap the other calls; inactive = mostly above about 0.92. This is one part of the list.

Experiment: chemical genetic growth profiling, strain panel (AID 1159580);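 note: tested at 20 µM; growth read once vehicle control cultures reached saturation at 30 °C; 1 = growth at the plate median or of vehicle wells; lower values mean less growth of the strain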
Conditions: growth OD

Measured: normalized growth

Cn1nnnc1SCC1=C(C(=O)O)N2C(=O)C(NC(=O)C(O)c3ccccc3)C2SC1 (configuration not stated)
inactive: S. cerevisiae deletion strains, locus YJR075W, strain HOC1, active compounds read low 1.01 | S. cerevisiae deletion strains, locus YKL009W, strain mrt4, active compounds read low 1.01 | S. cerevisiae deletion strains, locus YKL068W, active compounds read low 1.01 | S. cerevisiae deletion strains, locus YKL085W, strain MDH1 (second series), active compounds read low 1.01 | S. cerevisiae deletion strains, locus YKL085W, strain MDH1, active compounds read low 1.01 | S. cerevisiae deletion strains, locus YKL160W, strain elf1, active compounds read low 0.95 | S. cerevisiae deletion strains, locus YKL190W, strain CNB1, active compounds read low 1.02 | S. cerevisiae deletion strains, locus YKR001C, strain vps1, active compounds read low 1 | S. cerevisiae deletion strains, locus YKR026C, strain gcn3, active compounds read low 0.974 | S. cerevisiae deletion strains, locus YKR091W, strain srl3, active compounds read low 0.981 | S. cerevisiae deletion strains, locus YLL001W, strain dnm1, active compounds read low 0.955 | S. cerevisiae deletion strains, locus YLL026W, active compounds read low 0.989 | S. cerevisiae deletion strains, locus YLL041C, strain sdh2, active compounds read low 0.968 | S. cerevisiae deletion strains, locus YLR027C, strain aat2, active compounds read low 0.982 | S. cerevisiae deletion strains, locus YLR039C, strain RIC1, active compounds read low 0.991 | S. cerevisiae deletion strains, locus YLR058C, strain SHM2, active compounds read low 1.02 | S. cerevisiae deletion strains, locus YLR102C, strain apc9, active compounds read low 1 | S. cerevisiae deletion strains, locus YLR113W, strain HOG1, active compounds read low 0.938 | S. cerevisiae deletion strains, locus YLR221C, strain rsa3, active compounds read low 0.98 | S. cerevisiae deletion strains, locus YLR258W, strain gsy2, active compounds read low 0.981 | S. cerevisiae deletion strains, locus YLR262C, strain YPT6 (second series), active compounds read low 0.973 | S. cerevisiae deletion strains, locus YLR262C, strain YPT6, active compounds read low 1.1 | S. cerevisiae deletion strains, locus YLR268W, strain sec22, active compounds read low 0.988 | S. cerevisiae deletion strains, locus YLR320W, strain mms22, active compounds read low 0.952 | S. cerevisiae deletion strains, locus YLR330W, strain CHS5, active compounds read low 1.01 | S. cerevisiae deletion strains, locus YLR342W, strain FKS1 (second series), active compounds read low 1.02 | S. cerevisiae deletion strains, locus YLR342W, strain FKS1, active compounds read low 0.972 | S. cerevisiae deletion strains, locus YLR357W, strain rsc2, active compounds read low 0.952 | S. cerevisiae deletion strains, locus YLR370C, strain arc18, active compounds read low 0.967 | S. cerevisiae deletion strains, locus YLR371W, strain rom2, active compounds read low 0.999 | S. cerevisiae deletion strains, locus YLR384C, strain iki3, active compounds read low 0.962 | S. cerevisiae deletion strains, locus YLR418C, strain cdc73, active compounds read low 1 | S. cerevisiae deletion strains, locus YML016C, strain PPZ1, active compounds read low 1.01 | S. cerevisiae deletion strains, locus YML032C, strain rad52, active compounds read low 1 | S. cerevisiae deletion strains, locus YML120C, strain ndi1, active compounds read low 0.964 | S. cerevisiae deletion strains, locus YML124C, strain tub3, active compounds read low 1.01 | S. cerevisiae deletion strains, locus YMR058W, strain fet3, active compounds read low 0.966 | S. cerevisiae deletion strains, locus YMR078C, strain ctf18, active compounds read low 1 | S. cerevisiae deletion strains, locus YMR125W, strain sto1, active compounds read low 0.973 | S. cerevisiae deletion strains, locus YMR129W, active compounds read low 0.981 | S. cerevisiae deletion strains, locus YMR205C, strain PFK2, active compounds read low 0.959 | S. cerevisiae deletion strains, locus YMR223W, strain ubp8, active compounds read low 1.01 | S. cerevisiae deletion strains, locus YMR231W, strain pep5, active compounds read low 0.971 | S. cerevisiae deletion strains, locus YMR263W, strain SAP30, active compounds read low 1.03 | S. cerevisiae deletion strains, locus YMR307W, strain GAS1, active compounds read low 0.993 | S. cerevisiae deletion strains, locus YNL067W, strain RPL9B, active compounds read low 1.03 | S. cerevisiae deletion strains, locus YNL071W, strain lat1, active compounds read low 0.978 | S. cerevisiae deletion strains, locus YNL128W, strain TEP1, active compounds read low 1.03 | S. cerevisiae deletion strains, locus YNL153C, strain GIM3, active compounds read low 1.03 | S. cerevisiae deletion strains, locus YNL183C, strain NPR1, active compounds read low 0.926 | S. cerevisiae deletion strains, locus YNL209W, strain ssb2, active compounds read low 0.982 | S. cerevisiae deletion strains, locus YNL233W, strain BNI4, active compounds read low 1.02 | S. cerevisiae deletion strains, locus YNL248C, strain rpa49, active compounds read low 0.968 | S. cerevisiae deletion strains, locus YNL250W, strain rad50, active compounds read low 1.01 | S. cerevisiae deletion strains, locus YNL271C, strain bni1, active compounds read low 1.01 | S. cerevisiae deletion strains, locus YNL298W, strain CLA4, active compounds read low 1.01 | S. cerevisiae deletion strains, locus YNL307C, strain MCK1, active compounds read low 1 | S. cerevisiae deletion strains, locus YNL322C, strain KRE1 (second series), active compounds read low 0.97 | S. cerevisiae deletion strains, locus YNL322C, strain KRE1, active compounds read low 1.02 | S. cerevisiae deletion strains, locus YNR049C, strain mso1, active compounds read low 0.972 | S. cerevisiae deletion strains, locus YNR052C, strain pop2, active compounds read low 0.997 | S. cerevisiae deletion strains, locus YOL006C, strain TOP1, active compounds read low 1.05 | S. cerevisiae deletion strains, locus YOL012C, strain htz1 0.993 | S. cerevisiae deletion strains, locus YOL147C, strain pex11, active compounds read low 0.999 | S. cerevisiae deletion strains, locus YOR001W, strain rrp6, active compounds read low 0.967 | S. cerevisiae deletion strains, locus YOR061W, strain CKA2, active compounds read low 1.02 | S. cerevisiae deletion strains, locus YOR069W, strain VPS5, active compounds read low 1.01 | S. cerevisiae deletion strains, locus YOR070C, strain gyp1, active compounds read low 0.979 | S. cerevisiae deletion strains, locus YOR080W, strain dia2, active compounds read low 0.97 | S. cerevisiae deletion strains, locus YOR083W, strain WHI5, active compounds read low 0.958 | S. cerevisiae deletion strains, locus YOR106W, strain vam3, active compounds read low 0.945 | S. cerevisiae deletion strains, locus YOR136W, strain idh2, active compounds read low 0.995 | S. cerevisiae deletion strains, locus YOR144C, strain elg1, active compounds read low 1 | S. cerevisiae deletion strains, locus YOR184W, strain ser1, active compounds read low 0.99 | S. cerevisiae deletion strains, locus YOR231W, strain MKK1, active compounds read low 0.996 | S. cerevisiae deletion strains, locus YOR265W, strain rbl2, active compounds read low 0.975 | S. cerevisiae deletion strains, locus YOR270C, strain vph1, active compounds read low 0.974 | S. cerevisiae deletion strains, locus YOR290C, strain snf2, active compounds read low 0.924 | S. cerevisiae deletion strains, locus YOR316C, strain cot1, active compounds read low 0.996 | S. cerevisiae deletion strains, locus YPL051W, strain arl3, active compounds read low 0.964 | S. cerevisiae deletion strains, locus YPL055C, strain LGE1, active compounds read low 1.07 | S. cerevisiae deletion strains, locus YPL078C, strain atp4, active compounds read low 0.968 | S. cerevisiae deletion strains, locus YPL106C, strain sse1, active compounds read low 0.958 | S. cerevisiae deletion strains, locus YPL240C, strain hsp82, active compounds read low 0.991 | S. cerevisiae deletion strains, locus YPL241C, strain CIN2, active compounds read low 1.01 | S. cerevisiae deletion strains, locus YPL256C, strain CLN2, active compounds read low 0.987 | S. cerevisiae deletion strains, locus YPR119W, strain clb2, active compounds read low 0.991 | S. cerevisiae deletion strains, locus YPR141C, strain kar3, active compounds read low 1 | S. cerevisiae deletion strains, locus YPR163C, strain tif3, active compounds read low 0.994 | S. cerevisiae deletion strains, locus YPR167C, strain met16, active compounds read low 1.01 | S. cerevisiae deletion strains, strain wtn01, active compounds read low 1 | S. cerevisiae strains, strain wild type, active compounds read low 1.02
